Most compounds without a hit are left out; they make up all but 2% or so of the library.
INS promoter inh = TRM-6 insulin promoter activity inhibition; TRM-6 cells (human fetal islet line), insulin promoter-eGFP reporter, imaging; reporter expression induced with tamoxifen; inhibition, % at 2 µM; actives 0.9% (n = 130,000); AID 1273;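 active means inhibition above the mean plus 3 SD, with well images judged a real hit on visual review, cut at about 60% in these data, passing the limit was not always enough; inconclusive means inhibition over the cutoff but images rejected on review; inactive means inhibition not above the cutoff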
PERK inh = inhibitors of human PERK kinase; Q9NZJ5; CHO PERK-DD fusion, SEAP luminescence translation reporter; inhibition, % at 5.6 µM; actives 0.17% (n = 220,000); AID 1416;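 active means inhibition above the mean inhibition of all tested compounds plus 3 SD, set separately per screening campaign, cut at about 2.9% in these data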;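 further: PERK kinase domain activated by AP20187 dimerizer at 100 nM; 0% = DMSO with dimerizer and 100% = rapamycin at 8.4 µM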
Autophagy mod = autophagy modulation, high-content screen | MEF GFP-LC3 puncta imaging; test concentration mostly 10 µM | calls only at 10 µM (by protocol) | actives 0.98% (n = 190,000) | AID 463193;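 active means percentage of spot-positive cells more than 3 SD above its plate mean, without a fluorescence outlier flag or 80% toxicity; inconclusive means no clear call, values can overlap the other calls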;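 further: spot-positive cell cutoff set from DMSO-treated cells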
Insulin prom up = MIN6 insulin promoter up-regulation; z-score at 5 µM; actives 0.3% (n = 190,000); MIN6 insulin promoter-GFP reporter, high-content imaging; hits give high values;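 active means z-score above 3 at 5 µM with at least 500 cells counted in the well; inconclusive means wells under 500 cells, flagged as cytotoxic or low count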
eIF4E 4G PPI = inhibitors of eIF4E and eIF4G interaction in translation initiation; P63073+Q04637; TR-FRET eIF4E-eIF4GI(517-606) binding, 2 h; inhibition, % at 21.7 µM; actives 0.37% (n = 220,000); AID 782;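 active means inhibition above about 30%, limit read from the data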;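 further: 0% = full FRET control wells and 100% = background wells lacking eIF4GI fragment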
An asterisk follows results filed as active; i = inactive; ? = inconclusive; nt = no result given; + = active, no number.

SMILES	INS promoter inh	PERK inh	Autophagy mod	Insulin prom up	eIF4E 4G PPI
COc1ccc(C(=O)N/N=C/c2cn[nH]c2-c2ccc(OC)cc2OC)cc1	66*	1	i	0.1	-1
Fc1ccc(NC(=S)NCCN2CCOCC2)cc1	41	0	i	0.68	-3
CCn1c(SCc2nc3ccccc3[nH]2)nnc1-c1cccs1	6	-2	+	1.8	2
C[C@@H]1NC(=O)[C@H](CCC(=O)O)NC(=O)c2cc([N+](=O)[O-])cc(F)c2NCCC[C@@H](C(N)=O)NC1=O	-77	0	i	0.05	1
Cc1cc2nc[nH]c2cc1[N+](=O)[O-]	41	1	i	0.36	-1
CC(=O)c1cccc(NC(=O)/C=C/c2ccc([N+](=O)[O-])s2)c1	i	1	i	?	-7
C/C(=N\NC(=S)NC1CCCCC1)c1ccc(C#N)cc1	nt	-1	+	-0.77	0
CC1CCN(CCCNC(=O)c2ccc(CSCc3cccc(Cl)c3)o2)CC1	-25	-1	+	-0.74	-3
Cc1cc(C)cc(N2C(=O)CC(Sc3ncn[nH]3)C2=O)c1 (centres undefined)	nt	0	i	-0.15	4
CCN(CC)C(=O)C(=O)c1cccn1-c1ccccc1C#N	100*	2	i	-0.73	nt
CCCCN1C(=O)/C(=C/C=C2/CC(C)(C)CN2C)SC1=S	-270	-1	+	nt	-3
CCn1nc(-c2ccccc2)c2nc3ccccc3nc21	nt	0	+	1.6	-3
CCCCn1c(=N)n(CC(=O)c2ccc(OC)cc2)c2ccccc21	nt	-1	nt	0.2	83*
CCOc1ccc(S(=O)(=O)n2cc(-c3ccc(F)cc3)c(N)n2)cc1	87*	0	i	nt	3
COc1cc(-c2nc(-c3ccc(NC(=O)c4ccc5c(c4)OCO5)cc3)no2)cc(OC)c1OC	31	0	+	-0.11	-2
O=C(c1ccc(F)cc1)N1CCCC(C(=O)N2CCc3ccccc3C2)C1 (centres undefined)	nt	0	nt	-0.02	1
CS(=O)(=O)N1CCCC(C(=O)Nc2ccc(F)cc2F)C1 (centres undefined)	nt	1	i	0.11	0
COc1ccccc1CC(=O)NC1CC(C)(C)NC(C)(C)C1	-38	-1	i	3.6*	-1
Nc1cccnc1Sc1cc(Cl)cc(Cl)c1	90*	1	i	0.34	0
CCOc1ccc(S(=O)(=O)n2cc(-c3ccccc3)c(N)n2)cc1	38	0	i	-0.26	1
Nc1cccc2c1C(=O)N(C(=O)/C=C/c1ccc(F)cc1)C2=O	nt	0	i	-0.15	-3
CCOc1ccc2cc(C3CC(c4ccco4)=NN3S(C)(=O)=O)c(=O)[nH]c2c1 (centres undefined)	nt	0	nt	0.48	36*
COc1ccc(CNC(=O)Cn2cncn2)cc1OC	89*	0	i	0.16	-2
CC(=O)Nc1ccnc(-c2cccnc2)n1	-187	1	i	nt	86*
COc1cc(/C=C(/C(=O)c2cccs2)c2nc3ccccc3[nH]2)cc(OC)c1O	-140	0	+	nt	3
SMILES	INS promoter inh	PERK inh	Autophagy mod	Insulin prom up	eIF4E 4G PPI
CCn1c2ccccc2c2cc(CN3CCN(Cc4cc(OC)ccc4O)CC3)ccc21	-91	-1	+	0.41	5
CCOC(=O)CN1N=C(/C=C/c2ccc(C)cc2)CCC1=O	-10	3	i	-0.56	5
COc1ccc(C2(CNC(=O)c3cccc([N+](=O)[O-])c3)CCOCC2)cc1	33	0	i	-0.11	-3
O=C(O)Cc1ccc2c(c1)N(S(=O)(=O)c1cccc(C(F)(F)F)c1)CC(C(=O)O)O2 (centres undefined)	-27	1	i	0.4	1
CCN(C(=O)CSc1nc2ccccc2n1CCc1ccccc1)C1CCS(=O)(=O)C1 (centres undefined)	-62	-2	i	0.15	8
COC(=O)c1cc(NC(=O)c2ccc(Cn3cc(Cl)cn3)o2)cc(C(=O)OC)c1	93*	-1	i	-0.28	-3
COC(=O)c1ccccc1NC(=O)Cn1c(-c2nonc2N)nc2ccccc21	-205	0	+	-0.28	-20
Cc1ccc(C2(C(F)(F)F)NC(=O)N3CCN=C3S2)cc1 (centres undefined)	62	2.9*	i	0.82	-1
Cn1cnc([N+](=O)[O-])c1SCCO	nt	0	nt	-0.04	-4
Cc1cccc(C)c1N/C=C/c1onc(C)c1[N+](=O)[O-]	4	1	i	0.5	-5

Screens from PubChem.
